According to PubChem BioAssay:
Calls of active or inactive are those of the source.

Key:
Albumin (Bos taurus) = Albumin (Bos taurus) (UniProt P02769); test: bovine serum albumin binders on microarray, profiling panel, artefact control for SMM control protein annotation, biochemical, small-molecule microarray, Alexa647 label, 635/667 nm fluorescence (AID 1118); conditions: BSA-A647 binding, fluorescence 635 nm, higher = more signal;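 also: score merges 667 nm emission intensity and signal-to-noise per printed compound spot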
Chain of Albumin (Bos taurus) (P02769 whole entry, looked up): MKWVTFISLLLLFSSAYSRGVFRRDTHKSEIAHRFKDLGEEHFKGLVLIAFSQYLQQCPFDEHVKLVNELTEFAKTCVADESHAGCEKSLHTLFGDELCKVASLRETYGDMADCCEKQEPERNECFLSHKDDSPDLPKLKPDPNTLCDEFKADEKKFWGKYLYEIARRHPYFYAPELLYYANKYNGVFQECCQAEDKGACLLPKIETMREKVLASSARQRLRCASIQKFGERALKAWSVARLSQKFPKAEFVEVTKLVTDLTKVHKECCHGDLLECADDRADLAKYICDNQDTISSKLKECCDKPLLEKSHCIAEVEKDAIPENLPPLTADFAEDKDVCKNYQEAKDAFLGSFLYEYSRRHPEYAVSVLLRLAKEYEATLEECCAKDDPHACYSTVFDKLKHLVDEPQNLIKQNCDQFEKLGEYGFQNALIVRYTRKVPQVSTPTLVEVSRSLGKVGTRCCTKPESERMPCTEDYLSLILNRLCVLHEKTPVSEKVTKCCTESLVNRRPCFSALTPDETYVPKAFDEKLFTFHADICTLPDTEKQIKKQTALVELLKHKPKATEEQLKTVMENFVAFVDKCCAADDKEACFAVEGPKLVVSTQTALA

[1] = small-molecule microarray binders of probe aXIP, primary screen, biochemical, NeuroSMM set, 635/667 nm fluorescence (AID 1119); conditions: higher = more signal, called active from +8 up or from −8 down;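 also: probe is the protein aXip251-270 applied at 1 µg/mL to compound-printed slides; binding of probe to printed compounds measured as 667 nm fluorescence plus signal to noise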
[2] = small-molecule binders of probe aNOTCH3, primary screen, biochemical, small-molecule microarray, 635/667 nm fluorescence (AID 1120); conditions: higher = more signal;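 also: probe is a biotin-tagged antibody raised against NOTCH3 rather than NOTCH3 protein; score merges spot fluorescence near 667 nm with spot signal to noise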
[3] = small-molecule binders of probe aNOTCH2, primary screen, biochemical, small-molecule microarray, 635/667 nm fluorescence (AID 1121); conditions: higher = more signal;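 also: score merges feature fluorescence read at 667 nm with its signal to noise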
[4] = target: Carbonic anhydrase 2 (Homo sapiens) (UniProt P00918); test: CAII small-molecule binders, profiling panel, biochemical, small-molecule microarray, Alexa647-labelled CAII (AID 1122); conditions: CAII-A647 binding fluorescence, higher = more signal
[5] = COS7 lysate on small-molecule microarray, probe aHis, 635 nm (AID 1123); conditions: COS7 cell lysate, fluorescence, higher = more signal;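 also: z-score combines 667nm fluorescence intensity with signal-to-noise per printed compound spot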
[6] = compound binding in COS7 lysate, probe aLAP1, primary screen, cell lysate, small-molecule microarray (AID 1124); conditions: probe aLAP1, fluorescence, higher = more signal;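 also: lysate comes from COS7 cells expressing LAP1 and is applied at 0.3 µg/mL; score merges spot fluorescence near 667 nm with signal-to-noise over triplicate slides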
Sam68 (KHDRBS1) = test: Sam68 small-molecule binders, primary screen, biochemical, small-molecule microarray, 635 nm fluorescence (AID 1125); conditions: small-molecule microarray binding, higher = more signal;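 also: score merges 667 nm channel intensity with signal to noise over triplicate slides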
[7] = test system: Chordin-like protein 2 (CHRDL2); test: CHRDL2 small-molecule binders, primary screen, biochemical, small-molecule microarray, 635 nm fluorescence (AID 1126); conditions: small-molecule microarray binding, fluorescence 635 nm; higher = more signal;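 also: printed compound slides probed with Chrdl2 protein at 4 µg/mL for 1 h at 4 C; score merges 667 nm emission intensity with signal to noise over three replicate slides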
[8] = target: Concanavalin-A (Canavalia ensiformis) (UniProt P02866); test: ConA small-molecule binders, primary screen, artefact control for SMM control protein annotation, biochemical, small-molecule microarray, Alexa647 label, 635 nm (AID 1127); conditions: ConA-A647 binding fluorescence, higher = more signal;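 also: z combines 667 nm emission intensity with signal-to-noise across three replicate slides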
Chain of Concanavalin-A (Canavalia ensiformis) (P02866 whole entry, looked up): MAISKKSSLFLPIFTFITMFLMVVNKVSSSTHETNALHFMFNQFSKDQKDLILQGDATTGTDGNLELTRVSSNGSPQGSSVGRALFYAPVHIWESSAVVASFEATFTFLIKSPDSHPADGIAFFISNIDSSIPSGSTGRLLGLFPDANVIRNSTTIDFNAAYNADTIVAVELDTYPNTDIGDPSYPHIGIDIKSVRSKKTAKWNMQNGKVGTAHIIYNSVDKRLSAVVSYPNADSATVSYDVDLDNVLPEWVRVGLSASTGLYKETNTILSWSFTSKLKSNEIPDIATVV

[9] = anti-His antibody binders, primary screen, artefact control for SMM control protein annotation, biochemical, small-molecule microarray, 635 nm fluorescence (AID 1128); conditions: anti-His Alexa647 antibody binding, higher = more signal;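 also: score merges feature fluorescence with signal-to-noise for each printed compound spot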
[10] = test system: Human papillomavirus type 1a E7 protein (residues 1-88); test: HPV1a E7 small-molecule binders, primary screen, biochemical, small-molecule microarray, residues 1-88, 635 nm (AID 1129); conditions: small-molecule microarray binding, fluorescence 635 nm; higher = more signal
[11] = target: Focal adhesion kinase 1 (Homo sapiens) (UniProt Q05397); test: small-molecule microarray binders of FAK, primary screen, biochemical, 635/667 nm fluorescence, BSA, DTT (AID 1130); conditions: PTK2 binding, 635 nm fluorescence, higher = more signal;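 also: composite of spot emission at 667 nm and signal to noise over triplicate slides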
Chain of Focal adhesion kinase 1 (Homo sapiens) (Q05397 whole entry, looked up): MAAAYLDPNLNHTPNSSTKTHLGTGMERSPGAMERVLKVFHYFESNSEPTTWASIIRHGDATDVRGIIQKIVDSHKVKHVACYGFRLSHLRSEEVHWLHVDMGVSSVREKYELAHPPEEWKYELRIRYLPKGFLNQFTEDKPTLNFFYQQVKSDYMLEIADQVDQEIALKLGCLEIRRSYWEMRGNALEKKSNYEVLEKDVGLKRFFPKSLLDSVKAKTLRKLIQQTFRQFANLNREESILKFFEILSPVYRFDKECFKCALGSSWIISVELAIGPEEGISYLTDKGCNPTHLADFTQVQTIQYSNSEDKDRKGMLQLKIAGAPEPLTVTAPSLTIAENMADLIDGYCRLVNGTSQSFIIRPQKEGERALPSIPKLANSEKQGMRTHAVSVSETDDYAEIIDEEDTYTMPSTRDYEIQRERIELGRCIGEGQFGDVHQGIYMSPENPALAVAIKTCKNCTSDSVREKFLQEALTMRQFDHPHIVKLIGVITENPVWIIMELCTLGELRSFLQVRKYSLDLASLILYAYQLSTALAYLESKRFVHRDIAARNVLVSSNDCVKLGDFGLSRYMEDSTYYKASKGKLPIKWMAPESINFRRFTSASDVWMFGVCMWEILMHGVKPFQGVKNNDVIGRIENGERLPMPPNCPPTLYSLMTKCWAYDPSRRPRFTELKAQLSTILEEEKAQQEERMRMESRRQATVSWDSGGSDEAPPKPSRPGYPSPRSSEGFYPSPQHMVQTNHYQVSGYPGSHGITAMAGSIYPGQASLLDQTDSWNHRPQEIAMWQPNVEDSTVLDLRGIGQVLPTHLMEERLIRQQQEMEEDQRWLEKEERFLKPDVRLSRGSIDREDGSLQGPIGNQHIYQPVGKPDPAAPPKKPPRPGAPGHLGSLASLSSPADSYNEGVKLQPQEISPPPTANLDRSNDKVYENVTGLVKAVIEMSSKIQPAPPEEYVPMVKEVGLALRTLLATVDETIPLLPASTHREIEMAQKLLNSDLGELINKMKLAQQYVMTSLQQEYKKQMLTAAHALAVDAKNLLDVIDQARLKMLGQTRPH

[12] = test system: Fibrinogen (Alexa647-labelled); test: fibrinogen binders on compound microarrays, profiling panel, artefact control for SMM control-protein annotation, biochemical, small-molecule microarray, 635/667 nm fluorescence (AID 1131); conditions: fibrinogen-A647 binding fluorescence, higher = more signal;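 also: z-score merges 667 nm fluorescence with per-spot signal-to-noise over triplicate slides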
[13] = target: Follistatin (Homo sapiens) (UniProt P19883); test: follistatin binders on small-molecule microarrays, primary screen, biochemical, small-molecule microarray, 635/667 nm fluorescence (AID 1132); conditions: FST binding, 635 nm fluorescence, higher = more signal
Chain of Follistatin (Homo sapiens) (P19883 whole entry, looked up): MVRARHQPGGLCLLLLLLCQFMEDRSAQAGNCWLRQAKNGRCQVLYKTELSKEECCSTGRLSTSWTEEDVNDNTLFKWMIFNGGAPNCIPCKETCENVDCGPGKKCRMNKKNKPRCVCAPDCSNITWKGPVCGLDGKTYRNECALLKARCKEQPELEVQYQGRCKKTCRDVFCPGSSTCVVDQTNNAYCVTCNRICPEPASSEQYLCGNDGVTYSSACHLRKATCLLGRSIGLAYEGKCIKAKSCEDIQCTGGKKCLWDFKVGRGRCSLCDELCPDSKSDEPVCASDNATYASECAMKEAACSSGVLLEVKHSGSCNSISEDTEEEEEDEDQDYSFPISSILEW

[14] = target: Fibroblast growth factor 2 (Homo sapiens) (UniProt P09038); test: FGF2 binders on small-molecule microarrays, primary screen, biochemical, small-molecule microarray, 635/667 nm fluorescence (AID 1133); conditions: small-molecule microarray binding, FGF2, fluorescence 635/667; higher = more signal
Chain of Fibroblast growth factor 2 (Homo sapiens) (P09038 whole entry, looked up): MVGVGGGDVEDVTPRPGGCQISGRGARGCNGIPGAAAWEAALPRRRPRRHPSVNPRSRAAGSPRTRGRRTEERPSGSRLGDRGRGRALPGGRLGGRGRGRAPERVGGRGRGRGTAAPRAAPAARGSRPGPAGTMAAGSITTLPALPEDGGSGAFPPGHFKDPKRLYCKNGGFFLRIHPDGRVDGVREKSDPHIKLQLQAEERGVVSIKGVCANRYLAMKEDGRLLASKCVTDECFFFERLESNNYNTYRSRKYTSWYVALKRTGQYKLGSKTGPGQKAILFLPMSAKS

[15] = mitochondrial membrane potential change in A549 cells, profiling panel, cell-based, JC-1 fluorescence, basal, 24 h, 100 nL (AID 1138); conditions: higher = more signal;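 also: A549 lung adenocarcinoma cells under basal conditions with no added stimulus; test concentration not given here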
Lefty1 = Lefty1 binders on small-molecule microarrays, primary screen, biochemical, small-molecule microarray, 635/667 nm fluorescence (AID 1139); conditions: small-molecule microarray binding, fluorescence 635/667; higher = more signal
[16] = test system: wheat germ agglutinin (Triticum aestivum), Alexa647-labelled; test: wheat germ agglutinin binders on compound microarrays, profiling panel, artefact control for SMM control-protein annotation, biochemical, small-molecule microarray, 635/667 nm fluorescence (AID 1140); conditions: WGA-A647 binding, 635 nm fluorescence, higher = more signal;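 also: score merges 667 nm feature emission with signal to noise over triplicate slides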
[17] = target: Luciferin 4-monooxygenase (Photinus pyralis) (UniProt P08659); test: firefly luciferase enzyme inhibitors, primary screen, biochemical, luminescence, purified enzyme, 2006 set (AID 1141); conditions: SteadyGlo luminescence, 30 min, higher = more signal, called active from +8 up or from −8 down;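 also: cell-free assay with purified firefly luciferase at 100 ng per well in PBS; test concentration not given here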
Chain of Luciferin 4-monooxygenase (Photinus pyralis) (P08659 whole entry, looked up): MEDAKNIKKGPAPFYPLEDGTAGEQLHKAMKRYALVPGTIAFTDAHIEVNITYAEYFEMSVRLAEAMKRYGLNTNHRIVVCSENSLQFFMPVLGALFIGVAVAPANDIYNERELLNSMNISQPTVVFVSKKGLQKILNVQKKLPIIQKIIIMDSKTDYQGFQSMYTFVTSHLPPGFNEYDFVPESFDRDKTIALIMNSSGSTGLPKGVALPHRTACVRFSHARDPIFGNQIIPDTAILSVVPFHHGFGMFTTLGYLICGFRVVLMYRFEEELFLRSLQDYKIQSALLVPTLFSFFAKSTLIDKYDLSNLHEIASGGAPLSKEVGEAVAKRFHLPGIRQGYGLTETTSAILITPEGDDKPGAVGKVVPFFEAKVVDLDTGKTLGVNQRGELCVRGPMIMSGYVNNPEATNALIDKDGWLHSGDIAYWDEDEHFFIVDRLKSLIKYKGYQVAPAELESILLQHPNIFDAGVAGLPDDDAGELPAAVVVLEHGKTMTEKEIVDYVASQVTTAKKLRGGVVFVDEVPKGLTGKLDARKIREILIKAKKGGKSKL

Compound | composite z-score (Albumin (Bos taurus)) | composite Z-score [1] | composite z-score [2] | composite z-score [3] | composite z-score [4] | composite z-score [5] | composite z-score [6] | composite z-score (Sam68 (KHDRBS1)) | composite z-score [7] | composite z-score [8] | composite z-score [9] | composite z-score [10] | composite z-score [11] | composite z-score [12] | composite z-score [13] | composite z-score [14] | z-score [15] | composite z-score (Lefty1) | composite z-score [16] | z-score [17]
CC(C)(C)OC(=O)CC[C@]1(C(=O)N2CCOCC2)COC(c2ccc(OCCCO)cc2)=N1 | 0.947 | -0.124 (inactive) | -0.0387 | -0.129 | 0.853 | 2.85 | -0.494 | 0.836 | -1.17 | 0.0647 | 2.44 | 0.882 | 0.427 | 0.507 | -0.0198 | -0.225 | 1.62 | -0.692 | 0.672 | -1.06 (inactive)
CCOC(=O)C=C1C[C@@H](c2cccc([N+](=O)[O-])c2)O[C@@H](c2cccc([N+](=O)[O-])c2)O1 | 0.817 | 0.636 (inactive) | 0.13 | -0.125 | 0.425 | 2.07 | 0.863 | 1.32 | 0.338 | 1.1 | 1.1 | 1.11 | 0.867 | 0.871 | 0.669 | 0.715 | 3.03 | 0.279 | 0.697 | 1.31 (inactive)
CCCCC(=C=CC[C@@H](O)c1ccccc1OCCO)C[C@@H](O)c1ccccn1 | 0.043 | 0.504 (inactive) | -0.0077 | -0.197 | 0.678 | 0.522 | 0.137 | 0.81 | 0.179 | 0.287 | -0.242 | 0.451 | 0.36 | 0.296 | 0.638 | 0.356 | 0.969 | 0.699 | -0.306 | -0.96 (inactive)
O=C1O[C@H](c2ccccc2)[C@H](c2ccccc2)N2[C@H]1[C@@H](C(=O)O)[C@]1(C(=O)Nc3ccc(C#CC4(O)CCCCCC4)cc31)[C@H]2c1ccccc1OCCO | 0.9 | 0.0463 (inactive) | 0.451 | 0.0979 | 0.487 | 1.27 | 0.774 | 1.32 | 0.0298 | 1.14 | 1.16 | 1.23 | 0.854 | 0.924 | 0.729 | 0.435 | 0.833 | 0.664 | 1.25 | -3.82 (inactive)
CC(C)C(=C=CC[C@H](O)c1cccc(OCCO)c1)C[C@H](O)c1ccccn1 | 0.481 | -0.128 (inactive) | -0.0647 | -0.146 | 0.811 | 0.48 | 0.182 | 0.353 | -0.0719 | 0.13 | 0.474 | 0.534 | 0.0358 | -1.37 | 0.972 | 0.236 | 0.717 | 0.788 | 0.641 | -0.147 (inactive)
COc1ccc([Si](C)(C)[C@H]2[C@H](CC(=O)N3CCC[C@H]3CO)O[C@@]3(C(=O)N(C)c4ccccc43)[C@@H]2C)cc1 | 0.728 | 1.38 (inactive) | 0.103 | -0.103 | 0.487 | 0.459 | 0.378 | 0.646 | 0.808 | 0.119 | 1.86 | 0.0098 | -0.0086 | 0.509 | 1.53 | 0.798 | -0.151 | 1.16 | 0.051 | 0.229 (inactive)
COC(=O)[C@H](Cc1ccccc1)N1CC(C)(OC)O[C@@H](Cc2ccccc2)[C@H]1/C=C/C1CC1 (stereo not given in full) | -0.266 | 0.571 (inactive) | -0.165 | -0.108 | 0.348 | 0.763 | 0.106 | 0.417 | -0.359 | 0.371 | 0.575 | 0.145 | 0.0639 | 0.47 | 0.0103 | 0.0959 | 0.385 | -0.14 | 0.808 | -0.138 (inactive)
C[C@H]1C2[C@H](Cc3ccccc3)NC(=O)[C@]23C(=O)N[C@@H](Cc2ccccc2)C(=O)N2CCC[C@H]2C(=O)NC/C=C/CC/C=C/C3[C@@H]2O[C@]12C (stereo not given in full) | 0.688 | -0.571 (inactive) | 0.073 | -0.159 | 0.619 | 0.501 | 0.472 | 0.868 | 0.638 | 0.236 | 0.196 | 0.965 | -0.153 | 0.596 | 0.925 | 0.359 | 0.974 | 0.754 | 0.0255 | 0.527 (inactive)
COc1cccc(C)c1NC(=O)O[C@H]1[C@H](OC(=O)Nc2ccc3c(c2)OCO3)[C@H](OC(=O)Nc2ccc3c(c2)OCO3)[C@@H](OC)O[C@@H]1CO | 0.428 | 0.645 (inactive) | 0.473 | -0.101 | 0.3 | 1.43 | 0.405 | 1.3 | 0.0955 | 1.17 | 1.61 | 1.27 | 0.197 | 0.993 | 1.3 | 0.662 | 0.123 | 0.802 | 0.7 | -6.86 (inactive)
COC(=O)C(CC#Cc1ccc2c(c1)[C@]1(C(=O)N2)[C@H](C(N)=O)[C@H]2C(=O)O[C@H](c3ccccc3)[C@H](c3ccccc3)N2[C@@H]1c1ccccc1OCCO)C(=O)OC | 0.398 | -0.363 (inactive) | -0.248 | -0.124 | 0.434 | 2.34 | 0.782 | 1.13 | -0.0393 | 1.12 | 1.25 | 1.22 | 0.474 | 0.591 | 0.917 | 0.535 | -1.05 | 0.607 | 0.775 | -0.638 (inactive)
COc1cc2c(cc1O)C(C)N(Cc1sc3ccccc3c1Cl)CC2 (stereo not given) | 1.01 | -0.768 (inactive) | -0.014 | -0.0158 | 0.937 | 0.477 | -0.181 | -1.44 | -1.9 | -1.53 | -0.119 | -1.14 | -0.439 | -2.68 | -0.678 | -1.11 | 0.218 | -1.44 | 0.358 | 1.39 (inactive)
